PubChem BioAssay AID1347426 (Functional Genomics Laboratory (NCATS/FGL), 2020)
The whole screen tested about 31,000 sequences, of which about 1,400 (4.5%) were called active. The entries come from a sample that favours actives as a whole. A number with no mark means an inactive call.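 Rule for the calls: active = median seed-adjusted z-score above 1 or below -1; inactive = the rest.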

assay: Novel Modifiers of Survival Motor Neuron (SMN) Protein: Gene Identification via Genome-wide siRNA Screen; conditions: HEK293T SMN2-luciferase reporter, siRNA knockdown, 72 h; actives lie on both sides;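 note: luminescence tracks full-length SMN protein made from the SMN2 reporter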
Outline: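 HEK293T cells stably expressing an SMN2 splicing/cDNA-luciferase reporter were reverse-transfected with a druggable-genome siRNA library and read by luminescence at 72 hours; hits defined by MAD score above 1.0 or below -1.0.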

Row | Sequence | median seed-adjusted z-score
1 | GAAGAGUGGUACUACCAGATT against BACE2 | 0.0853
2 | CCACGUCACCAGUACUAUATT against UBA1 | 1.34 (active)
3 | AGUUUGUCCUGAAGAAUUATT against PTPN23 | -0.0473
4 | CCAUUUGGAUAUCAAAGUATT against ILF2 | -0.19
5 | GAAUUUGUAUGAGAGCAUUTT against CYTH3 | 0.196
6 | AGCCUGAAAGUAUCCGUAATT against CLTA | 0.243
7 | GGCCCAAGAUCUUCCCUAATT against GPR179 | -0.513
8 | AGUUCAUGCAAGAUCCAAUTT against BAT1 | -1.49 (active)
9 | CCCUUCGCGUUGUUGCUCATT against DHRS1 | 0
10 | GCCCAUAGAGGGUUCAGAATT against CCNT1 | -0.72
11 | CCAUGGGAAUCCAAUCUGUTT against PTTG1 | -0.459
12 | ACAAGGACUAUUACAGAUATT against PLA2G2D | 0.361
13 | GCGAGAAUCUGUUAGUAAATT against PANK3 | -0.185
14 | CCAUCAUCCGGGAUGAGGATT against NPEPL1 | 1.12 (active)
15 | CGGCUGUGGUGAACCAGUATT against INHBB | -0.522
16 | GGACUCAGACGAGUUUUAUTT against CYP11B1 | -0.199
17 | GCAUCAACAGUAAUGAGAATT against KRT39 | 0.161
18 | GUGUAAAACUUGUCAGCGATT against WT1 | 0.236
19 | GGGAGGAUUUGAUCGGACATT against SPEN | -1.69 (active)
20 | CAAUGGUGUCUACAAGAUUTT against SLCO1C1 | 0.071
21 | GGAAGUCUCUUGUCUGCAATT against RNASEL | 0
22 | UCUACAAGCUGGACCCUGATT against MYO1G | -0.907

Row | Sequence | median seed-adjusted z-score
23 | GGUUUUUCAAGUACGAAAATT against RPS6KB1 | 1.4 (active)
24 | CGAGACUACUAAAGAAACATT against DDX18 | 0.241
25 | CAGCAAACCUUUGACCAGATT against U2AF2 | 2.14 (active)
26 | CCAUCAUCGACACACCCAATT against PRSS27 | 1.03 (active)
27 | CCAUGUUCAGUUCCAAGGATT against CORO1A | 0.569
28 | CGUCCAAGAUCGAACCCAUTT against HIRA | 0.286
29 | CUGGAAGUGUUAUUCCUAATT against FOXD4L1 | 0.271
30 | ACACCUCACUCAUCCUCUUTT against GNAZ | -0.604
31 | GAAUUGACUUCUUGUCUAATT against RAB41 | -0.534
32 | GGCCUAAGCUAAAUCGAGATT against SKP2 | -0.126
33 | CCACUAAACUGCGAGAGAATT against CEBPD | -0.101
34 | GUCUGUAGUUCACCCGUUATT against USP9Y | 0.012
35 | CCUCAUGACUUCGCAAAUATT against COPB1 | -0.839
36 | GGAUCGUGGUUGCAGGGAUTT against DNASE1 | -0.35
37 | GAACAUUGUUUGUAAGGCUTT against SUOX | -0.0649
38 | CAAGAGUCUCUUUAAGGAATT against ACTL8 | 0
39 | GGUUUGAUGUAGGCCCAAUTT against MTFMT | -0.0119
40 | GCCGAGGAACAAUCUCUCATT against RASGRP4 | 0.162
41 | CAAUCUUCUUGGGAUUAUUTT against TRPC7 | 0.146
42 | GCUACAACUGGAUAAGGAATT against FTSJ1 | 0.0774
43 | ACGUGUUUGCUUCCACAAATT against NEURL2 | 1.39 (active)
44 | GGAUCCAGCUUUUCCUCGATT against ABCC10 | -1.56 (active)

Row | Sequence | median seed-adjusted z-score
45 | GCGCAUUACUUUCUAGAAATT against PEX5L | 0.0982
46 | GGCCUAUGCUAAUCAUUCUTT against FANCA | 0.418
47 | CUCUUUGACCGGUUGCUCATT against EGLN2 | -0.349
48 | GCAUUGACUGGUCCUAUGATT against CPA2 | 0.0374
49 | GGAAUUCUUUGGGCUGAAATT against MMP1 | 0.205
50 | GUGUGGACUUGGAACAAUATT against THUMPD2 | -0.129
51 | GGUGACCGGUUACUUGGGATT against FFAR1 | 0.248
52 | GGAACACUAUGAUGAGUUUTT against U2AF1 | 2.08 (active)
53 | CGCUCUACCUGAUCUGCUATT against SLC43A2 | -0.202
54 | UCUCAGAUCUCUUCCCAGATT against ROBO4 | -0.431
55 | GGUCUACUUCUACUACAAUTT against UTY | -0.538
56 | CAUCAAAUAUGACAACUUUTT against GALNTL4 | 0
57 | GAACUAGCACGCAUCAAGATT against PPM1G | 0.073
58 | CGUUGCUAGUGCUCACUUATT against FRAG1 | -0.554
59 | GGACUUGCUCGGCUCUAUATT against CRKRS | -1.16 (active)
60 | GCAUCGCUGUAGGUUUUGATT against THBS2 | -0.721
61 | GCUUUGAAACUACAGAUGATT against HNRNPA3 | 0.915
62 | GGGAGUGACAUAUCCAAGATT against CCL26 | -0.01
63 | CAUUCACGAUCUUCCCGUATT against MYO16 | -0.072
64 | AGUUAGGCACAGUCAGACATT against POLD4 | 0.225
65 | GGGUAACUGUUGAUAACCATT against POGK | 0.938
66 | CGAGAUCUCAAGUCUAACATT against ARAF | 0.535

Row | Sequence | median seed-adjusted z-score
67 | GCCUUAAGAUCUCGGCGUATT against PTPRK | 0
68 | CCCACAUUCUUGUCCGGCATT against ADAMTS4 | -0.0153
69 | GCAGGGAUCUUACAUCUAUTT against CENTD2 | -0.305
70 | GCGACCCUGUUAUUCUGUATT against TM9SF1 | 0.14
71 | CGAUGUCAGCAUUUCCGUUTT against EPRS | -0.391
72 | GCAACCACCAAGAGUUUGATT against KCNS1 | -0.167
73 | AGUGCAUGGUUGCAGCUGATT against RNF144A | -0.185
74 | GCUGGUUACUUAUCACCAATT against TPH1 | -0.055
75 | GCUAUAUCAGGAUGAGAUATT against ATG5 | -0.0597
76 | GCCUUUAUGUGGACAUUAATT against SLCO2B1 | 0.289
77 | GCAAGUCCCUGUACUAUUATT against ANXA2 | 0.499
78 | GACAGAAGAUCAAUAUGAATT against ETS2 | 0.636
79 | GAAAGAAAUCAACUGAUGATT against FBP1 | -0.221
80 | CAGACGUGAUGACAAGAUUTT against S100A7 | -0.253
81 | CUCUUCACGUCUGACCUGATT against HTR6 | -0.463
82 | CACUCACUGUUCCUAUCAATT against STAMBPL1 | 0.13
83 | CAACCCUACCAAUGCUACUTT against PTP4A2 | -1.45 (active)
84 | CUACAUCAAGAAGACAUAUTT against ABHD2 | -1.21 (active)
85 | GGGAGGACCUGAACAAGAATT against TAOK2 | 0.28
86 | GAAUGGAGAGAGAAUUGAATT against B2M | -0.367
87 | CAGAUUACGUGGAACAGGATT against EFTUD2 | -1.25 (active)
88 | GAGGCUUCAUUUUAGAAGATT against XPA | 2.03 (active)

Row | Sequence | median seed-adjusted z-score
89 | GCAAUGAGAUGAACACCGATT against NPEPL1 | 1.12 (active)
90 | GUGUAAGGAUCAAAAAGAATT against ZNF682 | -0.155
91 | CAAUGGUCCAAGUCUAACATT against EEF1E1 | -1.45 (active)
92 | CACGCAGAGUUACCGAAAATT against SPEN | -1.69 (active)
93 | GUUCUACCGUGGACAGCAATT against CLCN1 | 0.314
94 | UGAGCACAAUCAAGUCUAATT against BRD4 | 1.13 (active)
95 | GUUACUCACAUUUUCUUUATT against AKR7A3 | 0.455
96 | GAAGGGCCUUUUUAUCCAATT against MCTS1 | 0.116
97 | CCAGUACACUUUUGUCUGATT against CDC5L | -0.628
98 | GAGUUAACGUAUCAGAACATT against LRRFIP1 | -0.181
99 | GGAAGUACCUGAGUGUGCATT against MTCH1 | 0
100 | GAAGCUACAUGGGAAGUGUTT against SIRT7 | -0.427
101 | CAUUCGCAAAGGAUCGUGATT against PAPSS2 | -0.201
102 | CUCCGUAUCAUAGAUGUAATT against PCDHB3 | 0.304
103 | AAUCAAAAGGGAGAACUCATT against HS3ST2 | 0.133
104 | GCCUUUACCCUUGAAGAAATT against ME3 | 0.166
105 | GGAGAUAAGAGAUCAUAUUTT against OXNAD1 | 0.36
106 | CAACGAUGCUAGAAGAAUUTT against PCOLCE2 | -1.15 (active)
107 | GCAGCACGAAGGAUACUGATT against ABCA4 | -1.09 (active)
108 | GGGAAGUCUUUUAAUCGUATT against ZNF780B | -0.332
109 | GGAGAUUCACGAGCUGCGATT against EGFL8 | 0.365
